Measured values: the supplement of paper PMC10849652
The full data set covers some 7,900 targets. This sample favours those with a hit. About 0.6% of all pairs of compound and target were hits. A number with no mark means an inactive call.

Tests used:
Assay in all cases: log2 fold change, soluble protein after heating vs DMSO (PISA); higher = thermal stabilisation; K562 cells, 10 uM, 30 min; active = over 0.2 and 3.5 SD of the protein, either way, in both replicates (recomputed)
[1] = compound: COC1=CC=C(C=C1)CN2C=CC3=C2C=C(C=C3)C(=O)NO
In short: (§1)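 Aliquots of K562 cells (2×10^6 cells/mL) treated with 10 μM compound for 30 min were heated for 3 min over 48°C-58°C. After pooling and extraction in PBS with 0.5% NP-40 at 4°C, soluble protein from a 21,000xg, 90 min spin was quantified by TMTpro 16plex LC-MS/MS with channel sums equalised. Thermal stability is expressed against control samples, from duplicates, as a log2 fold change.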

[2] = compound: CON(C)C(=O)N1N=C(c2cc(F)ccc2F)S[C@@]1(CCCN)c1ccccc1 [filanesib]
In short: as §1

[3] = compound: CO[C@H]1C[C@@H]2CC[C@@H](C)[C@@](O)(O2)C(=O)C(=O)N2CCCC[C@H]2C(=O)O[C@H]([C@H](C)C[C@@H]2CC[C@H](n3cnnn3)[C@H](OC)C2)CC(=O)[C@H](C)/C=C(\C)[C@@H](O)[C@@H](OC)C(=O)[C@H](C)C[C@H](C)/C=C/C=C/C=C/1C [zotarolimus]
In short: as §1

[4] = compound: COc1cc(C(=O)O)ccc1NC(=O)[C@@H]1N[C@@H](CC(C)(C)C)[C@](C#N)(c2ccc(Cl)cc2F)[C@H]1c1cccc(Cl)c1F [idasanutlin]
In short: as §1

[5] = compound: COc1cc(Nc2ncc3c(n2)-c2ccc(Cl)cc2C(c2c(F)cccc2OC)=NC3)ccc1C(=O)O [alisertib]
In short: as §1

[6] = compound: COc1cc2nc(-c3cc(F)ccc3O)nc(N[C@@H]3CNC[C@H]3C(C)(C)O)c2cc1OC
In short: as §1

[7] = compound: COc1cc2ncnc(Nc3ccc(F)c(Cl)c3)c2cc1OCCCN1CCOCC1 [gefitinib]
In short: as §1

[8] = compound: COc1cccc2cc(-c3nc([C@H]4CC[C@H](C(=O)O)CC4)n4ncnc(N)c34)[nH]c12
In short: as §1

[9] = compound: CS(=O)(=O)CCNCc1ccc(-c2ccc3ncnc(Nc4ccc(OCc5cccc(F)c5)c(Cl)c4)c3c2)o1 [lapatinib]
In short: as §1

[10] = compound: CS(=O)(=O)N1CCN(Cc2cc3nc(-c4cccc5[nH]ncc45)nc(N4CCOCC4)c3s2)CC1 [pictilisib]
In short: as §1

[11] = compound: CS(=O)(=O)c1ccc(-c2cnc(N)c(C(=O)Nc3ccccc3)n2)cc1
In short: as §1

[12] = compound: C[C@@H](Oc1cc(-c2cnn(C3CCNCC3)c2)cnc1N)c1c(Cl)ccc(F)c1Cl [crizotinib]
In short: as §1

[13] = compound: C[C@@H]1COCCN1C2=NC(=NC(=C2)C3(CC3)S(=O)(=O)C)C4=C5C=CNC5=CC=C4
In short: as §1

[14] = compound: C[C@H](C1=CC=C(C=C1)C(=O)NC2=C3C=CNC3=NC=C2)N
In short: as §1

[15] = compound: C[C@H](Nc1ncnc2nc[nH]c12)c1cc2cccc(Cl)c2c(=O)n1-c1ccccc1 [duvelisib]
In short: as §1

[16] = compound: Cc1cc(Nc2cc(CN3CCOCC3)c3nc(C)c(Cc4ccc(Cl)cc4F)n3n2)n[nH]1 [gandotinib]
In short: as §1

[17] = compound: Cc1cc(Nc2cc(N3CCN(C)CC3)nc(Sc3ccc(NC(=O)C4CC4)cc3)n2)n[nH]1 [tozasertib]
In short: as §1

[18] = compound: Cc1cc(SCc2sc(-c3ccc(C(F)(F)F)cc3)nc2C)ccc1OCC(=O)O
In short: as §1

[19] = compound: Cc1ccc(-n2nc(C(C)(C)C)cc2NC(=O)Nc2ccc(OCCN3CCOCC3)c3ccccc23)cc1 [doramapimod]
In short: as §1

[20] = compound: Cc1ccc(C(=O)N(CCCN)[C@@H](c2nc3cc(Cl)ccc3c(=O)n2Cc2ccccc2)C(C)C)cc1 [ispinesib]
In short: as §1

Sequence of UniProt Q8IVT5 (Q8IVT5 whole entry, looked up): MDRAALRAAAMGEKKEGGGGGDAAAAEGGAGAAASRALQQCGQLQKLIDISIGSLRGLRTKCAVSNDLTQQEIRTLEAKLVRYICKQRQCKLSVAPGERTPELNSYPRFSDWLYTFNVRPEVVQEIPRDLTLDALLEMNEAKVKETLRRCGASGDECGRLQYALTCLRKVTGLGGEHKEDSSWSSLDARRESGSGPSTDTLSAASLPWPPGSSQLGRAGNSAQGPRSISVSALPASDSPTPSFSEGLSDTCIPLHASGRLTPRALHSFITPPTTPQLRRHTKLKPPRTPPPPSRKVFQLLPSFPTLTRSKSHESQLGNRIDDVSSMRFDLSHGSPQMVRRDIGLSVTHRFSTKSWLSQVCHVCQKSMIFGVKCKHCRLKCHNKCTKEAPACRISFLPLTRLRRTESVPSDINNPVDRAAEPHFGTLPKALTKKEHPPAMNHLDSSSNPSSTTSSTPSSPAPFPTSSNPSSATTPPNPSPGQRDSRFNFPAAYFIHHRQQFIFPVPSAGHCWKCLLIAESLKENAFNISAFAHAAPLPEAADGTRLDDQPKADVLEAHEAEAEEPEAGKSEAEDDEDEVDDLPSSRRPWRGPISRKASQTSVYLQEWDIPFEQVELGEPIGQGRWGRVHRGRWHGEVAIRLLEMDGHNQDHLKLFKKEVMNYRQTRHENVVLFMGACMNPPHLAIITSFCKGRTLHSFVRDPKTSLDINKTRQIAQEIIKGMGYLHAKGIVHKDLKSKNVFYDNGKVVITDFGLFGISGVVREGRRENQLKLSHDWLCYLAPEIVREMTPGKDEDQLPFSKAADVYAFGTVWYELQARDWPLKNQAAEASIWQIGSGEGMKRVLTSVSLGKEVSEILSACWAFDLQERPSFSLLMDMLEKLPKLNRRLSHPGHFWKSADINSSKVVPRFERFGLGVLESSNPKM
Sequence of UniProt P49441 (P49441 whole entry, looked up): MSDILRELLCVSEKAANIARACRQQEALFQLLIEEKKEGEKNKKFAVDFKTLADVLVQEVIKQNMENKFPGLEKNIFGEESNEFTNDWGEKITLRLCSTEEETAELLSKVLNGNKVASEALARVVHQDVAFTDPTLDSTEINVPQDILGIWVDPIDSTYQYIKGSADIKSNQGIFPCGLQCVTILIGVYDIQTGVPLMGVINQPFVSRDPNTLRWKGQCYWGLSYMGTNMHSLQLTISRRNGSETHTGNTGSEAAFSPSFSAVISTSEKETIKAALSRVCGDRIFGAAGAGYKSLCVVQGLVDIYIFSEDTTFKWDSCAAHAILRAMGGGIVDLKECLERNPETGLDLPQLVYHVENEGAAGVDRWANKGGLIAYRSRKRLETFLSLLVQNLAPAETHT
Sequence of UniProt Q96PC5 (Q96PC5 whole entry, looked up): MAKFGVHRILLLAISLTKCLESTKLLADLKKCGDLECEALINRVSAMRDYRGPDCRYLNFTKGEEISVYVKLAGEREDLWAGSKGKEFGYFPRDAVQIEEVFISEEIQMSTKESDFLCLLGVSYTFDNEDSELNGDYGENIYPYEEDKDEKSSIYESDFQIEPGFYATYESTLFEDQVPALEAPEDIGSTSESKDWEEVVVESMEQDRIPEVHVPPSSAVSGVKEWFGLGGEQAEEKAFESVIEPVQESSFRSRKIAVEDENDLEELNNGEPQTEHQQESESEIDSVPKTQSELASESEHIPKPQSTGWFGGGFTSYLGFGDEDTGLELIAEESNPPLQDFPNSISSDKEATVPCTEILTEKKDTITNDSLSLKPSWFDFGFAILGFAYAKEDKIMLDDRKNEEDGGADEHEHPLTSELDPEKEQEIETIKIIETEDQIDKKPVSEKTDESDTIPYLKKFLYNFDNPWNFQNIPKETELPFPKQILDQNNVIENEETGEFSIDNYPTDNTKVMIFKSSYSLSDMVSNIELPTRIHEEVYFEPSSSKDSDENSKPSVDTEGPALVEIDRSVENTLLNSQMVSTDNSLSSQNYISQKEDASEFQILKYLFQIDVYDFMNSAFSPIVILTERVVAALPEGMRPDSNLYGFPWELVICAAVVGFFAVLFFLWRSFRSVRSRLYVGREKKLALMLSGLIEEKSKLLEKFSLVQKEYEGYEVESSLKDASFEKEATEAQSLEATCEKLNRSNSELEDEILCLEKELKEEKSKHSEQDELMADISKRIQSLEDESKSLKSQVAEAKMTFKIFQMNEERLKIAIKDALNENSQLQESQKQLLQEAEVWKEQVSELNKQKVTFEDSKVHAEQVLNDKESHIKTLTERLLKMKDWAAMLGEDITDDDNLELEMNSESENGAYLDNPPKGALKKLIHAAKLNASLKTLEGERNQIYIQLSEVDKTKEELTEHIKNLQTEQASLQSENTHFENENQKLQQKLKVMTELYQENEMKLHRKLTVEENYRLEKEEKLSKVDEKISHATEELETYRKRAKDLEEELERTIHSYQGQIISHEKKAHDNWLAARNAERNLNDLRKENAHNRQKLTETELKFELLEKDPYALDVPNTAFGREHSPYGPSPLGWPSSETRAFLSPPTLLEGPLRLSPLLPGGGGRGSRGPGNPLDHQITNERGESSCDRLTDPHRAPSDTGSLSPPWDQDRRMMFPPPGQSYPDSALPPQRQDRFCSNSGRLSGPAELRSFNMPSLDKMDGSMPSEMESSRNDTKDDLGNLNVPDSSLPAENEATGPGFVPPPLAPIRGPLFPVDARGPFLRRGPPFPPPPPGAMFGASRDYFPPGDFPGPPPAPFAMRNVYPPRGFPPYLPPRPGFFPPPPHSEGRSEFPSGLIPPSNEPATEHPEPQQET
Sequence of UniProt Q4G0J3 (Q4G0J3 whole entry, looked up): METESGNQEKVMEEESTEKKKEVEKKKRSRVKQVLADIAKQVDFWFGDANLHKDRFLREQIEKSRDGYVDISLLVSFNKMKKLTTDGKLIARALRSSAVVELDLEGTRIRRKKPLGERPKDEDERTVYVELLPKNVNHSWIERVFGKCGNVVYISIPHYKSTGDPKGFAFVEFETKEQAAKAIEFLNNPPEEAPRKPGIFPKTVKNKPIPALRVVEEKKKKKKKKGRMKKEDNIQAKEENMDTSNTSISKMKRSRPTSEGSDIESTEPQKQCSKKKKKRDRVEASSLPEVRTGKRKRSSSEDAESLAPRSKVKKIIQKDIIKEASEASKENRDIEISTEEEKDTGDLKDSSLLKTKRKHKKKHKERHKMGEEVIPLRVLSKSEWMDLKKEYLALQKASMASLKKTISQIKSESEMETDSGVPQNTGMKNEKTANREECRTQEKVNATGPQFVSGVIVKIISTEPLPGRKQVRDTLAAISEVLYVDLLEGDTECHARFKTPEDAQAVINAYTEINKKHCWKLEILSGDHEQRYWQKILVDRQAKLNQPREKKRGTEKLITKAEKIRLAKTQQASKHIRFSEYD
Sequence of UniProt Q92615 (Q92615 whole entry, looked up): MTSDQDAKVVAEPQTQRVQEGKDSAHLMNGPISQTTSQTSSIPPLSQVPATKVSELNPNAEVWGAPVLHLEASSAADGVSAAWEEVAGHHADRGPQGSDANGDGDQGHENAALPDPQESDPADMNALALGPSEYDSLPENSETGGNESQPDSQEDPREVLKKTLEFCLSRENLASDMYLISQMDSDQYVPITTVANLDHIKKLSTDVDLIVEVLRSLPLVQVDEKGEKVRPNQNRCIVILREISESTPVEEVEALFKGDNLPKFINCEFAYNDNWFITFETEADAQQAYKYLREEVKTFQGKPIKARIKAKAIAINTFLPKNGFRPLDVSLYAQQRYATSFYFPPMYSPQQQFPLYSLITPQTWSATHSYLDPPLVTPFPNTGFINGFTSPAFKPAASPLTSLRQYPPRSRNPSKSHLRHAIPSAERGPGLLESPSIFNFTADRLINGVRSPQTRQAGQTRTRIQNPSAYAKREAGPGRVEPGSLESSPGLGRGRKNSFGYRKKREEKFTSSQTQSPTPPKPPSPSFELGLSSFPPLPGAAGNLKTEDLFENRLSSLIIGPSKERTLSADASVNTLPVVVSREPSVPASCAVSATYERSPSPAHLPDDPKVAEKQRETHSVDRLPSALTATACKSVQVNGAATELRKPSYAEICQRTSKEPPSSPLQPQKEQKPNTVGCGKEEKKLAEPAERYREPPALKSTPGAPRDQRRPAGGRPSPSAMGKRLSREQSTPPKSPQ
Sequence of UniProt Q8IWA4 (Q8IWA4 whole entry, looked up): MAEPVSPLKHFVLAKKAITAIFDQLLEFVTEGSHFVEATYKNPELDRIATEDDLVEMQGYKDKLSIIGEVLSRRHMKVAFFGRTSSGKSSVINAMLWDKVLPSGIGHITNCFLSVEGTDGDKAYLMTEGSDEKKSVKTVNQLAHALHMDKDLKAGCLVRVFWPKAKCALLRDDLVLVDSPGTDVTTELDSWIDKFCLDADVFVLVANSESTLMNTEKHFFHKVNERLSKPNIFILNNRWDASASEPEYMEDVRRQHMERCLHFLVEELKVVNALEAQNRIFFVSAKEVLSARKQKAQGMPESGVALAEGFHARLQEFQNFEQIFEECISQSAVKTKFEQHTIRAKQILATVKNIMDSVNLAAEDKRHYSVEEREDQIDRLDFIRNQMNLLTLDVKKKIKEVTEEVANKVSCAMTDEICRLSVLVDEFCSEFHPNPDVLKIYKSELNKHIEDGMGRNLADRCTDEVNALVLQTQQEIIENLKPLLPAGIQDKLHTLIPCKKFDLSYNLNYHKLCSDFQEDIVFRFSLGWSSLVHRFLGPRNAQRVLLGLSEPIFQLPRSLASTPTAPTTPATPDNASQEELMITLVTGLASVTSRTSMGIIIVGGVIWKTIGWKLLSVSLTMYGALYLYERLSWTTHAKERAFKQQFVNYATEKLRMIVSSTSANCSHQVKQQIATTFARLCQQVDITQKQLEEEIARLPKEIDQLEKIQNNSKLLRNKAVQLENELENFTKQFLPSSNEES
Sequence of UniProt Q13257 (Q13257 whole entry, looked up): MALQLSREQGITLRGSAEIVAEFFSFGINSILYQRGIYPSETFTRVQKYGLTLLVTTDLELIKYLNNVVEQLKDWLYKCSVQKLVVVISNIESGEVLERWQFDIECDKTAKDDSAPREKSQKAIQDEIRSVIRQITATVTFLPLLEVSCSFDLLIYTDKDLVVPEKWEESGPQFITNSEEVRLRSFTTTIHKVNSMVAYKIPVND

| Target | log2 fold change [1] | log2 fold change [2] | log2 fold change [3] | log2 fold change [4] | log2 fold change [5] | log2 fold change [6] | log2 fold change [7] | log2 fold change [8] | log2 fold change [9] | log2 fold change [10] | log2 fold change [11] | log2 fold change [12] | log2 fold change [13] | log2 fold change [14] | log2 fold change [15] | log2 fold change [16] | log2 fold change [17] | log2 fold change [18] | log2 fold change [19] | log2 fold change [20] |
| --- | --- | --- | --- | --- | --- | --- | --- | --- | --- | --- | --- | --- | --- | --- | --- | --- | --- | --- | --- | --- |
| KSR1 (UniProt Q8IVT5) | 0.015 | 0.033 | 0.016 | 0.034 | 0.123 | -0.329 | -0.028 | 0.126 | 0.087 | 0.176 | -0.017 | -0.287 | 0.036 | 0.047 | 0.031 | -0.067 | -0.221 | -0.017 | 0.052 | -0.113 |
| INPP1 (UniProt P49441) | -0.086 | -0.019 | 0.048 | -0.123 | -0.056 | 0.101 | -0.031 | 0.03 | -0.049 | -0.116 | 0.041 | -0.016 | -0.012 | -0.028 | 0.011 | -0.084 | 0.018 | -0.043 | -0.018 | 0.052 |
| MAD2L1 (UniProt Q13257) | -0.024 | -0.042 | 0.034 | -0.12 | -0.003 | 0.048 | 0.008 | 0.01 | -0.064 | 0.024 | 0.02 | -0.076 | 0.092 | -0.004 | 0.024 | -0.139 | 0.101 | 0.037 | 0.034 | -0.023 |
| MAP1LC3B2 (UniProt A6NCE7) | -0.026 | -0.062 | 0.011 | -0.022 | -0.004 | -0.032 | -0.003 | -0.035 | -0.011 | -0.004 | 0.035 | -0.047 | 0.054 | -0.144 | 0.061 | -0.012 | 0.114 | 0.011 | 0.003 | 0.02 |
| LARP4B (UniProt Q92615) | 0.035 | 0.056 | 0.004 | 0.053 | -0.054 | -0.108 | 0.011 | -0.06 | 0.081 | -0.009 | -0.066 | -0.1 | -0.121 | 0.104 | -0.029 | -0.029 | 0.037 | 0.065 | 0.048 | -0.132 |
| MFN1 (UniProt Q8IWA4) | 0.042 | -0.182 | 0.06 | 0.034 | 0.262 | -0.523 (active) | 0.017 | 0.03 | 0.002 | 0.024 | 0.031 | -0.026 | 0.027 | -0.063 | 0.037 | 0.025 | -0.063 | 0.039 | 0.02 | -0.207 |
| MIA2 (UniProt Q96PC5) | -0.017 | 0.121 | 0.037 | -0.017 | 0.069 | 0.027 | 0.034 | -0.109 | 0.029 | -0.019 | 0.001 | 0.015 | 0.006 | -0.059 | -0.077 | -0.034 | 0.09 | 0.044 | -0.01 | 0.011 |
| LARP7 isoform 3 (UniProt Q4G0J3) | -0.258 (active) | 0.071 | 0.082 | -0.019 | -0.007 | -0.165 | 0.001 | 0.042 | 0.082 | -0.041 | -0.001 | 0.022 | 0.068 | -0.077 | -0.013 | -0.065 | 0.071 | 0.088 | 0.012 | -0.007 |
